Shown are actives, neighbours in structure and some others; about 4.1% of the full set was active somewhere.
ABHD5-PLIN5 inh: ABHD5-PLIN5 interaction inhibitors, primary screen, cell lysate, split luciferase complementation, luminescence; inhibition, % at 4 µM; 0.78% of 360,000 active; AID 602281, 2012; Split G. princeps luciferase complementation, 4 h;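 active = inhibition above the mean inhibition across every tested compound plus 3 SD, cut at about 22% in these data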;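 note: 0% = DMSO only wells and the 100% control is not disclosed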
PRMT1 inh: PRMT1 methyltransferase inhibitors, primary screen, biochemical, fluorescence polarization; inhibition, % at 2.79 µM; 1.3% of 370,000 active; recombinant PRMT1, activity-based probe fluorescence polarization; Protein arginine N-methyltransferase 1 (Homo sapiens), Q99873; AID 652257, 2013;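 active = inhibition above about 21% made by adding two undisclosed values, limit read from the data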
UHRF1 binding: UHRF1 methylated DNA binding inhibitors, primary screen, counter-screen for MBD2 inhibitor project, biochemical, TR-FRET, human UHRF1, single concentration; inhibition, % at 4.4 µM; 0.75% of 370,000 active; UHRF1 binding to methylated oligo; in the data active = inhibition above about 21%;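 note: UHRF1 SRA domain binding a hemimethylated CpG hairpin DNA probe; 0% = median of test compound wells and 100% = reference inhibitor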
LEDGF integ inh: blockers of LEDGF/p75-dependent integrase strand transfer – biochemical, TR-FRET, high throughput, primary screen. HIV-1 integrase (with human LEDGF/p75). TR-FRET IN-LEDGF/p75 DNA integration, Eu/Cy5. inhibition, % at 3.7 µM. 0.64% of 370,000 active. AID 743269, 2014;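 active = inhibition above the screen-wide mean plus 3 SD, cut at about 13% in these data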;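 note: signal is the Cy5 over europium emission ratio at 671 and 618 nm; 0% = plate median of compound wells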
MBD2 inh: inhibitors of MBD2 binding to methylated DNA, primary screen, biochemical, TR-FRET, DNA-binding domain, human. MBD2 binding to methylated oligonucleotide. inhibition, % at 4.4 µM. 0.31% of 370,000 active; in the data active = inhibition above about 13%
Target sequence (Q9UBB5 whole entry, looked up, the tested form may be a part): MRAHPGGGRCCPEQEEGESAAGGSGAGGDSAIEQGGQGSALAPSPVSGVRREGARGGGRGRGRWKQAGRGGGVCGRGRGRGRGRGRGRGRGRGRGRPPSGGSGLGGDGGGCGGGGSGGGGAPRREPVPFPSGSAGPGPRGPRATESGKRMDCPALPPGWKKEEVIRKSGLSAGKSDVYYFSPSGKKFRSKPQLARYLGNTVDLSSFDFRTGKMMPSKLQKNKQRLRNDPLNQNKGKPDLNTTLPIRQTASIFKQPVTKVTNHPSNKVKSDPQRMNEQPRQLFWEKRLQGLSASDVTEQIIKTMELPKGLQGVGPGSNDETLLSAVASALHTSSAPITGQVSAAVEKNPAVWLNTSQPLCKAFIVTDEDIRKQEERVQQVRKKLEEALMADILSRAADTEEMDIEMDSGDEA
rCAG binder: binders of r(CAG) RNA repeats, primary screen, biochemical, fluorescence | r(CAG) RNA repeat, TO-PRO-1 dye displacement fluorescence | inhibition, % at 3 µM | 1.3% of 370,000 active | AID 651821, 2012;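 active = inhibition above the plate cutoff, the mean of all test compounds on that plate plus 3 SD, cut at about 35% in these data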;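 note: 0% = DMSO alone and 100% = 100 µM mitoxantrone as full dye displacement; higher means more dye released from RNA so lower well fluorescence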
PRMT1 confirm: PRMT1 methyltransferase inhibitors, confirmation, biochemical, fluorescence polarization, triplicate | shares compounds with PRMT1 inh | recombinant His-PRMT1, activity-based probe fluorescence polarization | inhibition, % at 2.79 µM | 42% of 3,300 active | AID 687036, 2013;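 active = mean inhibition across replicates above the hit cutoff derived for the earlier primary screen, cut at about 22% in these data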
* hit, by the source's call; i = inactive; . = no result given.

SMILES | ABHD5-PLIN5 inh | PRMT1 inh | UHRF1 binding | LEDGF integ inh | MBD2 inh | rCAG binder | PRMT1 confirm
COc1ccc(C(=O)c2ccc3oc(-c4ccc(OC)cc4)c(C#CCCO)c3c2)cc1 | -5.9 | -4.7 | -2.4 | -0.3 | -5.0 | 3.7 | .
CC(C)=C1C(=O)NN(c2cccc(Cl)c2)C1=O | -3.5 | 9.9 | 1.4 | 0.2 | 4.8 | 24.9 | .
COC(=O)C1=C(C)N(Cc2ccc(Cl)cc2)C(=S)NC1c1ccc(Cl)cc1 (centres undefined) | . | -3.2 | 0.0 | -1.1 | -3.6 | 5.0 | .
COc1ccc(C(=O)Nc2nnc(S(=O)(=O)N(C)Cc3ccc(F)cc3)s2)cc1OC | -5.3 | -1.1 | 2.6 | -0.3 | -4.4 | 26.4 | .
CC(C(=O)NC1C(=O)N2C(C(=O)O)=C(CSc3nnnn3C)CSC12)n1cc(Cl)cn1 (centres undefined) | 10.2 | 30.4* | 0.8 | 0.6 | -6.2 | 9.0 | 8.8
C#CCNC(=O)C[C@H]1C[C@@]2(C(=O)OC)C(=C[C@H](C(C)(C)C)O[C@@H]2C)N(Cc2ccccc2)C1=O | . | 5.4 | 2.0 | -0.9 | 4.8 | 0.1 | .
CC1(C)OC(=O)C2=C(CC(CCc3ccccc3)OC2c2ccc(F)cc2)O1 (centres undefined) | . | 2.6 | 4.4 | -3.7 | 5.7 | 3.3 | .
COc1ccc(-n2c(SCc3ccc([N+](=O)[O-])cc3)nnc2-c2ccco2)cc1 | . | 0.6 | -1.7 | 0.2 | -7.3 | 1.4 | .
Cc1[nH]n(-c2ccccc2)c(=O)c1C(c1ccccc1[N+](=O)[O-])C(C#N)C#N (centres undefined) | -14.6 | 5.6 | -0.1 | 6.8 | -3.1 | 7.5 | .
COC(=O)c1ccccc1SC1CC(=O)N(c2ccccc2)C1=O (centres undefined) | 5.7 | 38.1* | 0.6 | -1.5 | 0.2 | 1.4 | 18.7
CCOC(=O)CNC(=O)C(Cc1ccc2c(c1)OCO2)NC(C)=O (centres undefined) | . | 3.2 | -0.2 | 2.3 | 3.3 | 1.5 | .
O=C(COC(=O)C1CC1)NCCc1ccc(Cl)cc1 | -3.6 | -1.9 | -4.0 | -1.7 | -2.4 | -3.6 | .
CC(=O)CSc1nc2ccccc2s1 | 3.1 | 5.9 | -0.9 | -0.7 | 0.2 | 2.8 | .
CCNc1nc(SCC(N)=O)nc2sc3c(c12)CCN(C)C3 | -7.7 | 60.5* | -2.9 | 2.4 | 3.9 | 3.2 | 16.1
CSC1=NS(=O)(=O)c2c(C)nn(C)c2S1 | -21.4 | 99.7* | 4.0 | -8.1 | -4.3 | -2.8 | 76.3*
O=C(NCc1ccco1)c1cc2cc(Br)ccc2o1 | 1.5 | 31.0* | 1.8 | 3.2 | 3.9 | 3.4 | 24.7*
COC(=O)C1C(=O)C=C(Nc2ccc(F)cc2)CC1c1ccc(OC)cc1 (centres undefined) | -4.2 | -0.9 | -3.3 | -4.0 | -0.2 | -1.2 | .
Cc1ccc(-c2csc(NCCn3c(-c4ccncc4)nc4cc(C(F)(F)F)ccc43)n2)cc1 | -2.6 | 1.8 | 2.8 | -3.0 | -0.5 | 5.2 | .
Cc1ccc(S(=O)(=O)NN=C2CC(C)(C)OC2(C)C)cc1 | -2.5 | 0.5 | -0.3 | -4.6 | 0.1 | 1.5 | .
O=C(C(=O)N1CCC(CNS(=O)(=O)c2cccc(C(F)(F)F)c2)CC1)c1cc2ccccc2o1 | . | 0.5 | 0.2 | -3.0 | -1.6 | 3.0 | .
Cc1cc(C(=O)Nc2ccc(Nc3ccccc3)cc2)ccc1[N+](=O)[O-] | -2.5 | 28.1* | -1.6 | 4.3 | -1.4 | 9.9 | 6.1
Cc1ccc(-c2nc3ncccn3c2Nc2ccccc2C)o1 | 6.6 | 42.1* | -2.8 | 6.3 | -4.7 | -2.5 | 12.7
Nc1ccc2cc3[nH]c4cc(N)ccc4c3nc2c1 | -8.2 | 155.9* | i | 0.0 | -96.4 | -74.6 | -40.9
NC(=O)/C=C\C(=O)Nc1cccc(C(F)(F)F)c1 | 13.0 | 50.7* | 1.9 | -0.6 | 5.5 | -2.1 | 25.0*
COc1nc(OC)nc(N2CCC(C(=O)NCc3cccc(OC)c3OC)CC2)n1 | . | -0.7 | -0.2 | 2.5 | -1.7 | -0.8 | .
SMILES | ABHD5-PLIN5 inh | PRMT1 inh | UHRF1 binding | LEDGF integ inh | MBD2 inh | rCAG binder | PRMT1 confirm
O=S1(=O)CC(O)C(O)CS1 (centres undefined) | 4.7 | 81.4* | -1.7 | -2.4 | 0.1 | 2.5 | 84.9*
COc1cccc(C(=O)NC2C(=O)N3C(C(=O)O)=C(COC(C)=O)CSC23)c1 (centres undefined) | 20.2 | 29.1* | -2.4 | 2.5 | 10.3 | 16.3 | 33.6*
CCOC(=O)c1c(N2C(=O)CC(Sc3ccccc3C(=O)O)C2=O)sc2c1CCCC2 (centres undefined) | 4.2 | 52.7* | 0.5 | 2.5 | 1.2 | 23.8 | 52.4*
O=C(C1CCN(C2CC(=O)N(c3cccc(Cl)c3)C2=O)CC1)N1CCCCCC1 (centres undefined) | 10.7 | 28.9* | -0.3 | 0.1 | 0.5 | -5.3 | 3.9
O=C(Nc1ccccc1C(F)(F)F)OC1CC2CC1[C@H]1CCCCN1C2 (some centres undefined) | . | 0.4 | -0.7 | -3.8 | 1.4 | 10.6 | .
Cc1c(Cl)c(C(F)F)nn1CC(=O)NC1C(=O)N2C(C(=O)O)=C(CSc3nnnn3C)CSC12 (centres undefined) | 12.1 | 35.5* | 2.4 | 1.1 | -0.2 | 20.4 | 19.6
Cn1c(=O)c2[nH]c(SCC(=O)NCCc3cccc(F)c3)nc2n(C)c1=O | . | -1.4 | 2.2 | -2.6 | -0.6 | 6.1 | .
CN(C)c1ccc(-c2nn3c(-c4ccco4)nnc3s2)cc1 | . | -2.5 | -6.5 | 3.7 | -0.9 | 9.8 | .
Oc1ccc2nnc3c(Br)cnn3c2c1 | -3.8 | 49.6* | -15.9 | -6.4 | -7.9 | -44.7 | 49.6*
S=C(N/N=C/c1ccco1)NC1CC2CCC1C2 (centres undefined) | 2.9 | 26.7* | 1.0 | -2.1 | 3.1 | 15.0 | 3.5
NCCSSCCN | -46.1 | 80.0* | 7.2 | -5.0 | 9.6 | -1.6 | 31.1*

Source: PubChem BioAssay (The Scripps Research Institute Molecular Screening Center)
